Compounds with a hit are over-represented: about 4.1% of the library has one in this group of screens.
MRP reversal: MRP-mediated drug resistance reversal; AID 602; differential viability (reversal), % at 10 µM; H69AR cells + 2 uM doxorubicin, CellTiter-Glo, 72 h; 0.04% of 85,000 active;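 active means viability drop by adding the cancer drug above about 55%, with treated viability meeting a 40% cutoff, limit read from the data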;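 further: larger differential means the compound sensitizes cells more to doxorubicin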
Pyk2 oligo antag: blocks oligomerization of human Pyk2 in cells; Q14289; Q293 cells, Pyk2 FERM NanoBiT luminescence; hits give low values; z-score (the deposit names both 25 µM and 10 µM); 0.83% of 99,000 active;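 active means Z-score of -3 or lower, scaled per plate to the spread of control and sample wells; inactive means z-score above -3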;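 further: negative z-score means lost luminescence so less FERM oligomerization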
Mac1 fbg inh: inhibitors of human CD11b/CD18 binding to fibrinogen. inhibition, % at 10 µM. P05107+P11215. K562 CD11b/CD18 adhesion to fibrinogen, ATPlite luminescence; Mn2+ added to activate the integrin. 0.54% of 93,000 active;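 active means primary inhibition of 50% or more at 10 µM, then 40% or more on retest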
Target sequence (P05107 whole entry, looked up, other chains not shown): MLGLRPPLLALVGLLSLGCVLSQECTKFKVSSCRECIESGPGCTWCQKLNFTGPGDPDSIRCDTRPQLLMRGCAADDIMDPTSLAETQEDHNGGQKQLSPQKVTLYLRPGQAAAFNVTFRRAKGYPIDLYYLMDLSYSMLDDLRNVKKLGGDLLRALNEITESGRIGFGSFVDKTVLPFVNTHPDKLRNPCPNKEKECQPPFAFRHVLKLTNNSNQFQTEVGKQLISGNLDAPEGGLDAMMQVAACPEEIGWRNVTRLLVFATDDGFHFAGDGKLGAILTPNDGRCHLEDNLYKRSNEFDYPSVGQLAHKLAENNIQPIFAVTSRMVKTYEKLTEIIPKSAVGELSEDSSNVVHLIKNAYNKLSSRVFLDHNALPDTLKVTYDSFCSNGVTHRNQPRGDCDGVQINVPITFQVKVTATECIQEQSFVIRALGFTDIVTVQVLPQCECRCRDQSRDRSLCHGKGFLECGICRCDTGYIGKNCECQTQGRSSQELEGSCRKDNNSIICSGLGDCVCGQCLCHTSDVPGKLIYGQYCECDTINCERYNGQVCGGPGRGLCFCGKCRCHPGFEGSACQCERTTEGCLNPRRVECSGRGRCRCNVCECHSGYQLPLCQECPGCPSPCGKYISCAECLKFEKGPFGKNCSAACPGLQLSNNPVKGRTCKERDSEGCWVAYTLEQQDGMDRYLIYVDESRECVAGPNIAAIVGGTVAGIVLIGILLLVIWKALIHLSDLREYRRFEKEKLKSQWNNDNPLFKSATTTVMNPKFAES
Mac1 fbg enh: CD11b/CD18-fibrinogen binding enhancement. P05107+P11215. K562 CD11b/CD18 adhesion to fibrinogen, ATPlite luminescence. activation, % at 10 µM. 0.07% of 93,000 active;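 active means 10 µM primary screen giving 50% or more activity, confirmed by 40% or more on retest at that dose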
Cav32 inh: inhibitors of human Cav3.2 T-type calcium channel. Cav3.2-expressing cells, Fluo-4 calcium fluorescence FDSS; hits give low values. B-score at 10 µM. 4% of 100,000 active;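 active means single-dose well whose peak fluorescence ratio is a statistical outlier from its plate by either plate-standardised score or position-corrected B-score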
MRP1 act: MRP-1 activation | H69AR cells + doxorubicin, viability rescue, CellTiter-Glo | 0.61% of 140,000 active | viability increase, % at 10 µM;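 active means viability gain under doxorubicin at or above a set limit, the compound median plus 3 SD, cut at about 4.7% in these data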;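 further: MRP-1 overexpressing cells given doxorubicin 25 µM after compound pretreatment; 18-22 h compound pretreatment then 72 h with doxorubicin before readout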
Numbers stand for hits; . = inactive; / = not tested or not shown.

SMILES | MRP reversal | Pyk2 oligo antag | Mac1 fbg inh | Mac1 fbg enh | Cav32 inh | MRP1 act
N#Cc1nc(COc2ccc(Br)cc2)oc1N1CCCCCC1 | . | / | . | . | . | 6.5
Cc1csc(NC(=O)c2ccccc2O)n1 | . | . | . | . | . | .
Cc1ccc(Cl)cc1NC(=O)CSC(N)=O | . | . | . | . | . | .
CC(C)(C)c1ccc(CNc2ccc([N+](=O)[O-])cn2)cc1 | / | / | / | / | / | .
CC1CCCCN1S(=O)(=O)c1ccc(C(=O)Nc2nnc(-c3ccccc3Cl)o2)cc1 (stereo unspecified) | . | . | . | . | / | .
Nc1nonc1-c1noc(CCCOc2ccc(Cl)cc2Cl)n1 | . | . | . | . | . | .
CC(=O)Nc1ccc(NC(=O)Cc2ccc(S(=O)(=O)N3CCCCC3)s2)cc1 | / | / | / | / | / | .
CC(C)CC(C(=O)Oc1ccc2c3c(c(=O)oc2c1)CCC3)N1C(=O)c2ccccc2C1=O (stereo unspecified) | / | . | . | . | / | .
CCn1c(=O)c2c3c(sc2n(C)c1=O)CCC3 | . | . | . | . | . | .
Cc1ccnc(NC(=O)COc2ccc3oc4c(c3c2)CCCC4)c1 | / | . | / | / | . | 5.2
CCOC(=O)c1c(-c2cccs2)csc1NC(=O)CN(CC)CC | . | -3.6 | / | / | . | .
COc1ccccc1C(c1nnnn1CCc1ccccc1)N1CCN(c2ccccc2)CC1 (stereo unspecified) | . | . | . | . | -5.9 | .
COC(=O)c1sc(NC(=O)c2cc(-c3ccccc3)nc3ccccc23)c(C#N)c1C | / | . | . | . | . | .
Cc1cc2cc(CNC(=O)c3ccc(S(=O)(=O)N4CCOCC4)cc3)ccc2n1C | . | / | . | . | . | .
CCOC(=O)C(NCc1ccc2c(c1)OCO2)(NC(=O)CC)C(F)(F)F (stereo unspecified) | . | . | . | . | . | .
CCN(Cc1ccccc1)C(=O)CSc1nc(C)cc(C)c1C#N | / | / | . | . | -4.15 | .
Cc1cc(C(=O)CSc2nnc(-c3ccccc3)n2-c2ccccc2)c(C)n1-c1ncn[nH]1 | . | -3.2 | . | . | . | .
Cn1cccc1Cc1nnc(SCC(=O)N2CCCc3ccccc32)n1-c1ccc(F)cc1 | . | / | . | . | -7.92 | .
CCc1c(O)c(/C(C)=N\O)c(=O)n(-c2ccccc2)c1-c1ccccc1 | / | / | / | / | / | .
O=C(C1CCN(S(=O)(=O)c2cccc3cccnc23)CC1)N1CCn2c1nc1ccccc12 | . | / | . | . | / | .
COc1ccc(CCNC(=S)Nc2cc(C)ccc2C)cc1 | . | . | . | . | . | .
Cc1ccc(NC(=O)CN(c2cc(C)cc(C)c2)S(=O)(=O)c2c(C)noc2C)nc1 | . | / | . | . | -4.5 | .
O=C1CC(N(Cc2ccco2)C(=O)Nc2ccc(F)cc2)C(=O)N1c1ccc(F)cc1 (stereo unspecified) | . | . | . | . | . | .
C#CCn1c(S(=O)(=O)Cc2ccc(F)cc2)nc(-c2ccccc2)c1-c1ccccc1 | / | . | . | . | -3.8 | .
CN1CCC(=NNC(=O)CSCc2ccccc2)CC1 | / | . | . | . | . | .
SMILES | MRP reversal | Pyk2 oligo antag | Mac1 fbg inh | Mac1 fbg enh | Cav32 inh | MRP1 act
CCOC(=O)c1c(-c2cccc([N+](=O)[O-])c2)csc1NC(=O)CCCOc1ccccc1OC | / | . | / | / | -4.8 | .
O=S(=O)(NCc1ccccc1)c1ccc(S(=O)(=O)N(Cc2ccccn2)C2CCCC2)cc1 | . | . | / | / | -4.1 | .
O=C(CCCC(=O)N1CCN(c2ccc([N+](=O)[O-])cc2)CC1)c1ccccc1 | / | / | / | / | / | .
COC(=O)c1sc2nc3c(cc2c1N)C(=O)CC(C)(C)C3 | . | . | . | . | . | .
CCCOc1ccc(Cn2cnc3ccccc32)cc1 | . | . | 89 | . | . | .
Clc1ccc(/C=N/c2c(-c3ccc(Cl)cc3)nc3n2CCS3)cc1 | . | . | / | / | . | .
O=C(CN(C(=O)C1CSC(=O)C1)c1ccccc1F)NCc1ccc2c(c1)OCO2 (stereo unspecified) | . | . | . | . | -3.8 | .
O=c1cc(N2CCN(c3ccc(F)cc3)CC2)[nH]c(=O)n1Cc1ccc(F)cc1 | . | / | . | . | -8.8 | .
Cc1ccc(N=C(NOCc2ccc(Cl)cc2Cl)c2nonc2N)c(C)c1 | 57.0 | . | . | . | . | .
Cc1onc(-c2ccccc2Cl)c1C(=O)Nc1nnc(-c2ccc(Cl)cc2Cl)s1 | . | / | . | . | . | .
COc1ccc(Nc2nc(Cl)nc(NCCO)n2)cc1 | / | / | / | / | / | .
O=[N+]([O-])c1cc(C(F)(F)F)ccc1Sc1ccccn1 | / | / | . | . | / | .
Cc1cc(NS(=O)(=O)c2ccc(Nc3nc(-c4sc(NC(=O)c5ccccc5)nc4C)cs3)cc2)no1 | . | / | 79 | . | . | .
O=C(Nc1ccccc1)c1ccc(N2CCN(c3ccccn3)CC2)c(S(=O)(=O)N2CCOCC2)c1 | . | . | . | . | . | .
COc1ccc(-c2nn(-c3ccccc3)cc2C(=O)Nc2nccs2)cc1 | . | . | . | . | -5.81 | .
CC(C)(C)C1CCC2(CC1)Nc1cccc3cccc(c13)N2 | . | . | . | . | . | .
CSc1ccccc1-c1nnc(-c2ccc(Cl)c(Cl)c2)o1 | / | . | . | . | . | .
CCCNC(=O)Cn1cccc1C(=O)c1ccccc1 | . | . | . | . | . | .
Cn1nc(-c2ccc(Cl)cc2)c2cc(C(=O)N3CCN(c4ccccn4)CC3)sc21 | . | / | 61.8 | . | . | .
CCCc1cc(C(=O)Cc2nc3ccccc3s2)c(O)cc1O | . | . | / | / | . | .
Cc1ccn2cc(CNS(=O)(=O)c3ccc4c(c3)OCCO4)nc2c1 | . | / | . | . | . | .
CC(=O)Nc1ccc(OCC(O)Cn2c3ccccc3c3ccccc32)c(C)c1 (stereo unspecified) | / | . | / | / | . | .
Cc1cccc(Oc2coc3cc(OC(=O)c4cc5ccccc5oc4=O)ccc3c2=O)c1 | / | . | . | 53 | . | .
O=C(Nc1cccc(-c2cnc3ccccc3n2)c1)c1ccccc1 | / | . | / | / | . | .
CCOc1ccc(N2C(=O)CC(Sc3ncccn3)C2=O)cc1 (stereo unspecified) | . | . | . | . | . | .
SMILES | MRP reversal | Pyk2 oligo antag | Mac1 fbg inh | Mac1 fbg enh | Cav32 inh | MRP1 act
CCOC(=O)CN1C(=O)C(Sc2n[nH]c(-c3ccc(O)cc3)n2)CCc2ccccc21 (stereo unspecified) | / | . | . | . | -6.5 | .
S=C(NCCSCc1ccccc1Cl)Nc1ccccc1 | / | . | . | . | -6.43 | .
Cc1ccccc1C(=O)NN(C)c1nc2ccccc2nc1C(F)(F)F | / | . | / | / | . | .
Cc1[nH]c2ccccc2c1Cc1nnc(SCc2ccccc2)o1 | . | / | . | . | -8.58 | .
Cc1ccc(C)c(-n2c(SCC(=O)Nc3nonc3C)nnc2-c2ccoc2C)c1 | . | . | . | . | -6 | .
CC(c1ccco1)N(C(=O)c1ccccc1NS(=O)(=O)c1cc([N+](=O)[O-])ccc1Cl)c1ccccn1 (stereo unspecified) | / | / | / | / | / | .

Source: PubChem (several laboratories)
